# From PubChem
# KinaseGlo FLuc = blocks Kinase-Glo luciferase, a counter-screen artifact. Kinase-Glo luciferase, ATP luminescence, 8 min. Q27757. AID 1379. 0.28% of 200,000 active. Potency, µM (series often up to 38.3 µM), actives largely listed as inhibitors; also: nearly all actives have a fitted effect of over 60% in size
#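 Compounds were added to a substrate mix at pH 7.2 (50 mM imidazole, 10 uM ATP, within the enzyme's linear range), followed by Kinase-Glo detection reagent; luminescence was measured after 8 minutes at ambient temperature.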
# ALDH1A1 block = blocks purified human ALDH1A1 activity; P00352; Purified ALDH1A1, NADH fluorescence, propionaldehyde substrate; Potency, µM (highest dose often 75.3 µM), most hits filed as inhibitors; 7.3% of 220,000 active; AID 1030; active = well fitted inhibition curve with a large enough effect, not every such curve was filed as active; inconclusive = small, poorly fitted or top-dose-only effect, or another doubt; inactive = no such curve, though single readings can be large or run the other way
# Target sequence (P00352 whole entry, looked up): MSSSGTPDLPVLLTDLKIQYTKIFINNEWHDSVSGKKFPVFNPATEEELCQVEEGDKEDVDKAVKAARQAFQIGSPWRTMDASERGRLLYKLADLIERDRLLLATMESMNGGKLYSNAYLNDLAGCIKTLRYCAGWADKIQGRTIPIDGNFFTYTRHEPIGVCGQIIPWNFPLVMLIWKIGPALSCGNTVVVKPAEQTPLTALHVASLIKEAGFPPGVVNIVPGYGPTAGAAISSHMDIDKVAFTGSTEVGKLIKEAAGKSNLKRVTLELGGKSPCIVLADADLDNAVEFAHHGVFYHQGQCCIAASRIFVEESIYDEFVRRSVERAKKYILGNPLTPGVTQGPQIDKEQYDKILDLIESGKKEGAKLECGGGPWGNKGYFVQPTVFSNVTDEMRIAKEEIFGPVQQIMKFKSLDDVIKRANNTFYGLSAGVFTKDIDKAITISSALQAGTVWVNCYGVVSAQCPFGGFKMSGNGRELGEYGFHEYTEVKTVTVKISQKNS
# Lamin A splicing = LMNA splicing modulation; 0.01% of 200,000 active; Potency, µM (doses to about 46.1 µM), actives largely listed as inhibitors; AID 1487; HeLa LMNA splicing GFP/RFP minigene ratio, 48 h; active = well fitted inhibition curve with a large enough effect in the signal ratio, with a control signal flat, not every such curve was filed as active; inconclusive = small, poorly fitted or top-dose-only effect, or effect the other way, or a change in a side signal; the % refers to the signal ratio
#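 S3 HeLa stable clones carrying a lamin A-EGFP splicing minigene plus DsRed2 were seeded at 600 cells/well in Opti-MEM with 2% FBS, pin-dosed and incubated 48 h at 37°C. Acumen cytometry (488 nm) gave the GFP/RFP total-intensity ratio.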
# HTT cytoprotect = cytoprotection in Huntington HTT-Q103 PC12 cell model. PC12 HTT-Q103 induced, cytoprotection, ATP luminescence, 40 h. Potency, µM (doses to about 56.4 µM), usual class: activators. 0.14% of 230,000 active; also: nearly all actives have a fitted effect of over 45% in size
#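 Compounds were screened for protection of PC12 cells against cell death after tebufenozide induction (100 nM final) of mutant Huntingtin exon 1 (Q103) fused to GFP.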
# HPGD inh = inhibitors of human 15-hydroxyprostaglandin dehydrogenase (HPGD); purified HPGD, NADH fluorescence kinetic, PGE2 substrate; P15428; Potency, µM, actives largely listed as inhibitors; 4.3% of 150,000 active; active = well fitted inhibition curve with a large enough effect, not every such curve was filed as active; inconclusive = small, poorly fitted or top-dose-only effect, or another doubt; inactive = no such curve, though single readings can be large or run the other way
#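 20 nM HPGD preincubated 15 min at room temperature with compound in 50 mM Tris-HCl pH 8, 0.01% Tween 20. Started with 1 mM NAD+ and 30 uM prostaglandin E2; NADH fluorescence (360/450 nm) read 5 times over 30-s intervals, last minus first.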
# HttQ103 aggreg = inhibitors of mutant huntingtin aggregate formation in PC12 cells | AID 1688 | Potency, µM (doses to about 46.1 µM), actives largely listed as inhibitors | PC12 HttQ103-GFP aggregates, Acumen cytometry, 40 h | 1.1% of 220,000 active; also: nearly all actives have a fitted effect of over 60% in size
#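 Compounds (qHTS titration) were added to PC12 cells expressing an ecdysone-driven HTT exon 1 Q103–GFP fusion after induction with 100 nM tebufenozide. Aggregate formation was measured as GFP objects in cell lysates.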
# Hits are given with their value; – = inactive; ? = inconclusive; · = no result given; [ ] = another dose, or the depositor's remark. Hits are enriched below; roughly 9% of the tested compounds scored in any of these assays. Unless noted, calls follow the shape of the dose curve; as a rule, active = well fitted curve in the direction sought with a large enough effect; inconclusive = small, poorly fitted or top-dose-only effect, or another doubt; inactive = no such curve, though single readings can be large; an effect the other way counts as inactive or inconclusive.
SMILES,KinaseGlo FLuc,ALDH1A1 block,Lamin A splicing,HTT cytoprotect,HPGD inh,HttQ103 aggreg
CCN1CCS/C1=C\C=C\C1=[N+](CC)CCS1,–,–,?,–,·,1.1µM
O=C(NC(C(=O)c1ccccc1)N1CCCCC1)c1ccccc1 (configuration not stated),–,?,–,–,–,?
COC(=O)[C@@]1(Cc2ccc(F)cc2)[C@@H]2C(=CC(=O)[C@H]2CC(=O)C(=O)N2CCCC2)CN1C(=O)c1ccccc1,–,–,·,–,–,·
C/C(=N\NC(=O)c1ccccc1O)C1C(=O)c2ccccc2C1=O,–,–,?,–,?,?
N#Cc1c(SCC(N)=O)nc(-c2ccccc2)c2c1CCCC2,–,22.4µM,?,–,–,–
Cc1cccn2c(=O)c(/C=C(\C#N)C(=O)NCc3ccco3)c(N3CCCCC3)nc12,–,14µM,–,–[10 µM],32µM,–
CC1(C)N=C(N)N=C(N)N1c1ccc(OCCCOc2ccccc2)c(Cl)c1,·,·,·,–[10 µM],·,–[9.22 µM]
Cc1ccc(-c2noc(C3CCCN(C(=O)c4ccccc4)C3)n2)o1 (configuration not stated),–,14µM,–,–,–,–
CCCCc1noc2c1/C(=N\O)CC(c1ccccc1)C2 (configuration not stated),–,–,–,–[10 µM],–,–
CN(C)C(=O)c1ccc(-c2nc(NCc3cccnc3)c3ccccc3n2)cc1,–,–,–,–,16µM,·
O=[N+]([O-])c1ccc(S(=O)(=O)N2CCn3cccc3C2c2ccccc2F)cc1 (configuration not stated),·,·,–,·,·,·
CC(=O)[C@@H]1[C@@H]2C(=O)N(C3CCCCC3)C(=O)[C@@H]2C2c3ccccc3C=CN21 (some centres not stated),–,7.1µM,–,–,?,–
COc1ccc(CCNC(=O)CNS(=O)(=O)c2cccs2)cc1OC,–,–,–,–,–,–
Cc1nc2cc(CO)ccc2s1,–,–,–,–,–,–
O=C(c1ccc(F)cc1)C(CN1CCOCC1)c1ccccc1 (configuration not stated),–,?,?,31.6µM,–,–[9.22 µM]
CCC(C(=O)N1CCN(c2ccccc2OC)CC1)c1ccccc1 (configuration not stated),–,39.8µM,?,·,–,–
Cc1cccc(C(=O)NC2CC3CCCC(C2)N3S(=O)(=O)c2ccccc2)c1 (configuration not stated),–,?,?,–,–,–
COc1ccc(C)c2sc(=NC(=O)c3cccc(N4C(=O)CCC4=O)c3)n(C)c12,·,·,·,–[10 µM],·,–[9.22 µM]
Clc1ccc(-c2nnc(-c3ccccc3)o2)c(Cl)c1,?,32µM,–,–[1.9 µM],?,–
Clc1ccc(Cn2ncc3c(NCc4ccco4)ncnc32)c(Cl)c1,–,?,–,–[0.074 µM],28µM,?
O=C(CC1C(=O)NCCN1CC1CCCCC1)NCc1ccc(F)cc1 (configuration not stated),–,?,–,–[10 µM],·,–[9.22 µM]
CCc1cc2c(N3CCCCC3)ncnc2s1,–,20µM,?,–[10 µM],–,–
O=C(CSC1=NCCS1)NC1CCCC1,–,–,–[0.0737 µM],–,25.1µM,–
COC(=O)/C(=C\c1ccc([N+](=O)[O-])o1)NC(=O)c1ccccc1,–,–,?,–,–,–
Cc1cnc(CNc2ncnc3ccc(-c4c(C)noc4C)cc23)cn1,·,–,7.08µM,–,·,·
SMILES,KinaseGlo FLuc,ALDH1A1 block,Lamin A splicing,HTT cytoprotect,HPGD inh,HttQ103 aggreg
Cc1ccc(CN(C(=O)COc2ccc([N+](=O)[O-])cc2)c2ccccn2)cc1,·,·,–,·,·,·
COc1cc(C)ccc1OCCCOc1ccccc1Cl,–,–,–,–,?,–
Cc1nc(CNS(=O)(=O)c2cc(C)c(C)cc2C)cs1,–,13µM,–,–[10 µM],–,–
CC1(C)CC(=O)C(N=Nc2ccc(F)cc2)=C(O)C1,·,·,·,–[10 µM],·,–[9.22 µM]
O=C(CSc1nnc2c(Cl)cc(C(F)(F)F)cn12)N(Cc1ccccc1)Cc1ccccc1,–,?,–,–[10 µM],–,–
CN1CCN(c2nc3c(c(=O)[nH]c(=O)n3C)n2CCSc2nnnn2-c2ccccc2)CC1,·,·,·,–[10 µM],·,–[9.22 µM]
CCc1ccc(C(=O)c2cncc(Br)c2)cc1,–,–,–,–,–,20µM
CSc1ccccc1-c1nnc(-c2ccc(Cl)cc2Cl)o1,–,?,–,–,?,–
Cc1cc(C)nc(SCC(=O)Nc2ccnc3ccccc23)n1,–,–,·,·,·,?
O=C(c1ccccc1)c1cn[nH]c1-c1ccccc1O,–,–,–,–,–,–
CCn1nnc(NC(=O)c2cccnc2)n1,–,–,–,–,25.1µM,–
CN(Cc1ccccc1)C(=C(Cl)Cl)C(=C1NCCN1)[N+](=O)[O-],–,?,·,–,·,–
O=C(O)c1ccc(N/N=C/c2ccc(-c3cc(Cl)ccc3Cl)o2)cc1,·,·,·,–[10 µM],·,–[9.22 µM]
COc1cc(NC(=O)C2CCCN2S(=O)(=O)c2cccc3cccnc23)cc(OC)c1OC (configuration not stated),–,–,–,–,–,–
Cc1csc2c(N3CCN(C(=O)c4ccc(C(C)(C)C)cc4)CC3)ncnc12,·,16µM,·,–[10 µM],·,–[9.22 µM]
COc1cccc(C2C(C#N)=C(N)OC3=C2C(=O)CC(c2ccco2)C3)c1OCc1ccc(F)cc1 (configuration not stated),–,–,–[0.0737 µM],–,–,–
C1CCC2(CC1)C1=C(CCCC1)Nc1nnnn12,–,28µM,–,–,–,–
O=C(NC1CC2CCCC(C1)N2C(=O)NC1CCCCC1)c1ccccc1 (configuration not stated),–,–,–,–[10 µM],–,–
NC(=O)Cn1c2[n+](c3ccccc31)CC(O)CS2 (configuration not stated),–,11.2µM,–,–,–,–
CC1(C)Cc2c(ccc3ccccc23)C(=O)N1,–,?,?,–,?,11µM
COc1cccc(CNC(=O)CN2C(=O)CC(c3ccccc3)=Nc3ccccc32)c1,–,35.5µM,·,–[10 µM],·,–[9.22 µM]
COc1ccc(-n2c(=O)[nH]cc(C(=O)N3CCc4ccccc43)c2=O)cc1,–,–,–,–[10 µM],–,–
C[N+]1(C)CCC(=C2c3ccccc3CC(=O)c3sccc32)CC1,–,7.1µM,–,?,?,–
Cc1cccc(C)c1NC(=O)CSc1nnc(-c2ccoc2C)n1C,–,–,–,–[10 µM],–,–[9.22 µM]
COC(=O)CNC(=O)c1cccc(-c2ccc(OC)cc2)c1,–,–,·,–[10 µM],·,–[9.22 µM]
O=C(NCc1ccccc1)C12CN(Cc3ccccc3)CC1C(c1ccc([N+](=O)[O-])cc1)=NO2 (configuration not stated),–,?,–,–,–,–
c1cn(-c2ncnc3ccc(-c4ccoc4)cc23)cn1,·,?,?,2.5µM,·,·
Cc1nn2c(NCCOCCO)c3c(nc2c1-c1ccccc1)CCCC3,–,32µM,–,–,–,–
